# Test system: HL-1
# Test: cardiomyocyte survival under oxidative or metabolic stress – cell-based, panel, H9c2 and HL-1, ATP luminescence, set 2, SAR follow-up (AID 651871);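 note: cells exposed to stressor for 2 h before ATP readout; reference of the scale not given here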
# Conditions: H9c2/HL-1 cardiomyocytes, 2-deoxyglucose stress, with 2-deoxyglucose, run 10, at 19.8 µM (top of the series)
smiles,measurement,value
COc1ccc2c(c1OC)C(=O)N1c3ccccc3C(=O)N(Cc3cccc(Cl)c3Cl)C21 (stereo unspecified),activity (protection/inhibition),33.5%

# From PubChem BioAssay AID651871 (Sanford-Burnham Center for Chemical Genomics, 2012)
